From PubChem
FBPA coupling cs: coupling enzyme interference in Giardia aldolase counter-screen | coupling enzyme system counterscreen, AmpLite Red fluorescence | activity change, negative = inhibition, % at 58.2 µM, hits read low | hit rate 0.67% among 290,000; in the data active = activity change below about -30%
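Final compound at 57.5 uM, incubated 10 min at RT with coupling enzyme reagent (glyceraldehyde-3-phosphate), then 20 min with substrate and AmpLite Red detection. Fluorescence read at 525/598 nm; tests interference with the coupling assay, not aldolase inhibition.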
TrxR1 substrate: substrates of rat thioredoxin reductase 1; O89049; purified TrxR1 substrate turnover, NADPH consumption readout; Potency, µM (doses to about 114 µM); hit rate 0.01% among 390,000; AID 588456; note: nearly all actives have a fitted effect of over 50% in size
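Rat TrxR1, dispensed at 90 nM, was prereduced with 400 uM NADPH (final) for 5 min at ~22 deg C, then incubated with compound 15 min before 400 uM selenite. A first-read NADPH fluorescence drop versus no-compound background flagged substrates.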
Gal4-VP16 FLuc: Gal4-VP16 reporter inhibition counter-screen. Potency, µM (titrated, usually from 53.6 µM), actives largely listed as inhibitors. Drosophila S2 Gal4-VP16 UAS-luciferase, luminescence, 20 h. hit rate 3.5% among 310,000;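 note: Gal4-VP16 expression switched on by copper sulfate through the metallothionein promoter; nearly all actives have a fitted effect of over 50% in size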
RORg inh: inhibitors of mouse ROR gamma transcriptional activity | P51450 | Drosophila S2 Gal4-RORgamma UAS-luciferase reporter, 20 h | Potency, µM (highest dose often 53.6 µM), actives largely listed as inhibitors | hit rate 5.4% among 310,000 | AID 2551; note: nearly all actives have a fitted effect of over 60% in size
Target sequence (P51450 whole entry, looked up, the tested form may be a part): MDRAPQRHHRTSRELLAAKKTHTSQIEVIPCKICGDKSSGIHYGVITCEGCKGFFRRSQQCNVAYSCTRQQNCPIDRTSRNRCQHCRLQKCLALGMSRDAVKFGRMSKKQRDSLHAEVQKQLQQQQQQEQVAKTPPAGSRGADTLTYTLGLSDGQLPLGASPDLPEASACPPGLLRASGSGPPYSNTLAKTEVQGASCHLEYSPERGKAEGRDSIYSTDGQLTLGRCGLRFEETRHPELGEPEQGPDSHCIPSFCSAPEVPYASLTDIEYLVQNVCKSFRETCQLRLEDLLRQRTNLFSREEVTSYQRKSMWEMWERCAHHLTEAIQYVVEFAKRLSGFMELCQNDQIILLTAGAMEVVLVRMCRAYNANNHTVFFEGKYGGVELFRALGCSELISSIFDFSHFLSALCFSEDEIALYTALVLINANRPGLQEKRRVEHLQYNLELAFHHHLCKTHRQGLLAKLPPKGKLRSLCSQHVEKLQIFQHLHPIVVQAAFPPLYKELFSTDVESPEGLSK
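Luciferase reporter read in Schneider cells carrying Gal4-RORγ (mouse) and UAS-Photinus luciferase; cells given compound 1 h before 700 uM copper sulfate induction, then incubated 20 h at ambient temperature.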
rTrxR1 inhibitor: blocks rat thioredoxin reductase 1 | O89049 | recombinant rTrxR1, NADPH fluorescence consumption, selenite substrate | Potency, µM (titrated, usually from 114 µM), hits mostly inhibitors | hit rate 1% among 390,000 | AID 588453; note: nearly all actives have a fitted effect of over 65% in size
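Rat TrxR1 (90 nM in the dispensed reagent) was pre-reduced with 400 uM NADPH for 5 min at room temperature, then incubated with compound for 15 min. After 400 uM selenite was added, NADPH fluorescence (Ex 340/Em 450 nm) was followed for 8 min.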
GALK inh: blocks human galactokinase activity; P51570; Purified GALK, Kinase-Glo residual ATP luminescence; Potency, µM (titrated, usually from 57.5 µM), usual class: inhibitors; hit rate 0.007% among 270,000; AID 1868
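The enzyme phosphorylates galactose (100 uM) using ATP (35 uM); inhibition is detected as higher residual ATP, quantified by bioluminescence after 1 h reaction at room temperature, pH 8.0.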
Numbers stand for hits; - = inactive; ? = inconclusive; . = no result given; [ ] = another dose, or the depositor's remark. This is a sample that favours compounds with a hit; in the whole collection about 5.9% have one here. Unless noted, calls come from the whole dose curve; as a rule, active = well fitted curve in the direction sought with a large enough effect; inconclusive = small, poorly fitted or top-dose-only effect, or another doubt; inactive = no such curve, though single readings can be large; an effect the other way counts as inactive or inconclusive.

SMILES | FBPA coupling cs | TrxR1 substrate | Gal4-VP16 FLuc | RORg inh | rTrxR1 inhibitor | GALK inh
COc1ccccc1N1CCN(C2CCCN(C(=O)CCc3c(C)noc3C)C2)CC1 (stereo not drawn) | - | - | - | - | - | -
COc1ccc(/C=C/C(=O)NC(=S)Nc2ccccc2C(=O)NC2CCCCC2)cc1 | - | - | - | 14µM | - | -
COc1ccc(NC(=O)c2nc(SCc3ccc(F)cc3)ncc2Cl)cc1 | . | - | . | . | - | .
CC1CCc2sc(C(=O)NC(C)C3CCCO3)cc2C1 (stereo not drawn) | . | - | - | - | - | -
CCc1ccccc1N1C(=O)CC(Sc2nccc(C)n2)C1=O (stereo not drawn) | - | - | ? | ? | - | -
CCCCC(=O)NC(=S)Nc1cccc(C(=O)O)c1 | - | - | - | - | - | -
O=C(Nc1ccc(F)cc1)c1nc(S(=O)(=O)Cc2ccccc2)ncc1Cl | . | - | 7.9µM | - | 3.5µM | -
CC(C)(C)c1ccc(C(=O)Nc2nnc3n2CCS3)cc1 | . | - | . | . | - | .
Cc1cc(O)c(C=O)c2c1C(=O)Oc1c(CO)c(O)c3c(c1O2)C(O)OC3=O (stereo not drawn) | - | - | - | - | 50µM | -
CCCC(NC(=S)NCC1CCCO1)C12CC3CC(CC(C3)C1)C2 (stereo not drawn) | - | - | 3.2µM | 0.45µM | - | -
CCOc1ccc(NC(=O)c2nc(S(=O)(=O)Cc3ccc(F)cc3)ncc2Cl)cc1 | . | - | . | . | 4.5µM | .
CC(C)Cn1c(SCC(=O)Nc2cccc(S(N)(=O)=O)c2)nc2ccccc2c1=O | - | - | - | 10µM | - | -
COc1ccc(C(=O)NNC2CC(=O)N(Cc3ccc(Cl)cc3)C2=O)cc1OC (stereo not drawn) | - | - | 7.1µM | ? | - | -
COc1ccc(-c2nc3cc(NC(=S)NC(=O)Cc4ccccc4)ccc3o2)cc1 | - | - | 2.5µM | 4.5µM | -[0.0914 µM] | -
Cc1ccc(C)c(NC(=O)Cn2c(=O)ccc3cc(S(=O)(=O)N4CCCC4)ccc32)c1 | . | - | . | . | - | .
O=C(COC(=O)C1COc2ccccc2O1)NC(=O)Nc1ccc2c(c1)OCCO2 (stereo not drawn) | - | - | - | ? | - | -
CCNC(=S)NS(=O)(=O)c1ccccc1 | - | - | - | ? | - | -
CC(=O)Nc1ccc(N(C(=O)c2cnccn2)C(C(=O)NC2CCCCC2)c2ccc(F)cc2)cc1 (stereo not drawn) | - | - | - | - | - | -
COc1ccc(NC(=O)COC(=O)C(CC(C)C)N2C(=O)C3CC=CCC3C2=O)cc1Cl (stereo not drawn) | - | - | 22µM | - | - | -
COc1ccc(C(=O)NC(=S)Nc2ccc(N3CCOCC3)c(Cl)c2)cc1[N+](=O)[O-] | - | - | ? | ? | - | -
CCN1CCN(C(c2cccc(F)c2)c2c(O)cc(C)n(CCOC)c2=O)CC1 (stereo not drawn) | . | - | . | . | 11µM | .
COCCNC(=O)C(NC(=O)C1CCC(C)CC1)C(C)C (stereo not drawn) | - | - | - | - | - | -
O=C(CSc1nc(CCC2CCCC2)nc2ccccc12)NCc1ccc2c(c1)OCO2 | - | - | ? | 16µM | - | -
COc1cc(/C=C/C(=O)OCC(=O)NCc2ccco2)ccc1O | . | - | . | . | 50.1µM | .
CC(/C=C/c1ccc2c(c1)OCO2)=N\NC(=O)c1ccccc1 | - | - | 16µM | 5.6µM | - | -
SMILES | FBPA coupling cs | TrxR1 substrate | Gal4-VP16 FLuc | RORg inh | rTrxR1 inhibitor | GALK inh
CCOc1ccccc1NC(=O)c1c(NC(=O)COc2ccccc2)sc2c1CCCC2 | . | - | . | . | - | .
CCOC(=O)c1ccccc1NC(=S)N1CC(C)CC(C)C1 (stereo not drawn) | - | - | ? | ? | - | -
C=CCn1c(=S)[nH]c2scc(-c3cccs3)c2c1=O | - | - | 0.79µM | 0.63µM | ? | -
COc1ccc(CNC(=O)CCN2C(=O)c3ccncc3C2=O)cc1OC | - | - | - | - | - | -
CN1CCc2cc3c(c4c2[C@H]1[C@H](O)c1ccccc1-4)OCO3 | -32 | - | - | - | - | .
COc1cc(N2C(=O)C=CC2=O)c(OC)cc1Cl | - | - | 4.47µM | 5.62µM | 3.16µM | -
O=S(=O)(Cc1cc(Sc2ccc(Cl)cc2)nc(-c2ccccc2)n1)c1ccccc1 | - | - | - | - | - | -
COc1ccc(C/C(N)=N/OC(=O)COc2ccccc2C)cc1 | - | - | - | - | - | -
